Data on 35 compounds can be found in PubChem BioAssay (NCATS).

Results filed as inconclusive are left out. A number with no mark means an inactive call. Calls of active or inactive are those of the source. Calls follow the shape of the full dose curve. Numbered stars: 1 amine (or outer) side, 2 acyl side, 3 side chain; on linkers, the order of the positions; unused ones are H or OH. Bridge positions count the residues as written; N and C are the ends. Square brackets hold non-standard residues; d marks the D form. Peptide text beside a SMILES is read from it. I, II: the chains in the order shown. Actinocin(9to1) = Cc1c2oc3c(C)ccc(C(=O)[*:1])c3nc-2c(C(=O)[*:2])c(N)c1=O; NMeV = CN[C@H](C(=O)O)C(C)C; Sar = CNCC(=O)O
% is scaled to controls: 0 for no effect and ±100 for the full control effect; potency is read from the fitted curve at half-maximal effect.

The experiment is described as follows: Confirmatory qHTS to identify inhibitors of SARS-CoV-2 cell entry (AID 1645844). Also: nearly all actives have a fitted effect of over 45% in size. The following applies: SARS-CoV-2 pseudotyped particle cell entry, luciferase; series mostly up to 57.2 µM; activity, negative = inhibition: at the top concentration. The text has this: Assay Provider: Wei Zheng, Ph.D.
National Center for Advancing Translational Sciences, National Institute of Health, Rockville, MD.
SARS-CoV-2 spike protein, within the viral envelope, mediates viral attachment and infection of host cells. The SARS-CoV-2 spike protein specifically binds to the host receptor ACE2 (Angiotensin-converting enzyme 2). This interaction promotes endocytosis of the viral particle, additional events lead to viral-host cell membrane fusion and release of the viral contents, allowing viral replication.
While SARS-CoV-2 requires BSL-3 facilities for live virus work, pseudotyped partices (PP) that incorporate SARS-CoV-2 spike proteins without replication elements could facilitate studies on viral entry mechanisms in a BSL-2 setting. This PP cell entry assay could also enable screening of small molecule compound libraries in BSL-2 setting to identify inhibitors of SARS-CoV-2 cell entry.
SEQUENCE No. (e.g., 1, 2, 3, etc.); […] (e.g., Cells, Incubation, Reagent, etc.); VALUE and DESCRIPTION.
1. Cells. Seed 1500 HEK293-ACE2 cells (Expi293F with stable expression of human ACE2) in 2 uL/well media (DMEM, 10% FBS, 1x L-glutamine, 1x Pen/Strep, 1 ug/ml puromycin) in white 1536-well assay plates (Greiner #782073).
2. Incubation. Incubate at 37C with 5% CO2 overnight (~16 h).
3. Compounds. Dispense 23 nL/well compounds in DMSO via pin transfer.
4. Incubation. Incubate for 1 hr at 37C 5% CO2.
5. Reagent. Dispense 2 uL/well of SARS-CoV-2-S pseudotyped particles (PP). [a] PPs are produced with murine leukemia virus pseudotyping). [b] SARS-CoV-2-S is Wuhan-Hu-1 sequence (BEI #NR-52420) with C-terminal 19 amino acid truncation.
6. Centrifugation. […]
7. Incubation. Incubate at for 48 hr at 37C 5% CO2
8. Centrifugation. Remove supernatant with gentle centrifugation using a Blue Washer (BlueCat Bio).
9. Reagent. Dispense 4 uL/well of Bright-Glo Luciferase detection reagent (Promega #E2620).
10. Incubation. Incubate for 5 min at room temperature.
11. Detection. Read luminescence signal (Viewlux plate reader, PerkinElmer). Data was normalized with wells containing SARS-CoV-2-S PP as 100%, and wells containing bald PP (no fusion protein) as 0%.
In general terms: qHTS replaces the single test concentration by a dilution series.
As to `Nc1ccn([C@@H]2O[C@H](CO)[C@@H](O)C2(F)F)c(=O)n1`, the Potency is 0.341 µM (active). Same read-out and setting: under `CCC1=C[C@@H]2CN(C1)Cc1c([nH]c3ccccc13)[C@@](C(=O)OC)(c1cc3c(cc1OC)N(C)[C@H]1[C@@](O)(C(=O)OC)[C@H](OC(C)=O)[C@]4(CC)C=CCN5CC[C@]31[C@@H]54)C2` stands 1.48 µM (active). As for `COC(c1ccccc1)(c1ccccc1)[C@H](Oc1nc(C)cc(C)n1)C(=O)O`, the “activity, negative = inhibition” value was -11.6%. On to `O=C1CCc2ccc(OCCCCN3CCN(c4cccc(Cl)c4Cl)CC3)cc2N1`, for which the Potency was 19.2 µM (active). The same measure, in the same setting: under `CC[C@]1(O)C[C@H]2CN(CCc3c([nH]c4ccccc34)[C@@](C(=O)OC)(c3cc4c(cc3OC)N(C=O)[C@H]3[C@@](O)(C(=O)OC)[C@H](OC(C)=O)[C@]5(CC)C=CCN6CC[C@]43[C@@H]65)C2)C1` stands 0.0383 µM (active).

For the compound `CC(CN(C)C)CN1c2ccccc2CCc2ccccc21` (stereo not given), the Potency is 7.64 µM (active). Still for that read-out and setting: as for `Nc1ncn([C@@H]2O[C@H](CO)[C@@H](O)[C@H]2O)c(=O)n1`, the figure is 17.1 µM (active); as for `O=C(O)c1ccc(-n2nc(-c3ccccc3O)nc2-c2ccccc2O)cc1`, 30.4 µM (active); as for `CCc1c2c(nc3ccc(OC(=O)N4CCC(N5CCCCC5)CC4)cc13)-c1cc3c(c(=O)n1C2)COC(=O)[C@]3(O)CC`, 0.136 µM (active).

`COc1cccc2c1C(=O)c1c(O)c3c(c(O)c1C2=O)C[C@@](O)(C(=O)CO)C[C@@H]3O[C@H]1C[C@H](N)[C@H](O)[C@H](C)O1`: the Potency is 0.192 µM (active).

Take `CC(=O)Oc1ccccc1C(=O)Nc1ncc([N+](=O)[O-])s1`: the Potency was 3.83 µM (active). Consider `CCCc1cc(=O)[nH]c(=S)[nH]1`, for which the “activity, negative = inhibition” value was -10.8%.

Turning to `COc1c(C)c2c(c(O)c1C/C=C(\C)CCC(=O)OCCN1CCOCC1)C(=O)OC2`, the Potency was 0.0764 µM (active). On to `CC(CN1c2ccccc2Sc2ccccc21)N(C)C` (stereo not given), for which the Potency is 13.6 µM (active).

In the case of `CO[C@@H](C(=O)N1Cc2[nH]nc(NC(=O)c3ccc(N4CCN(C)CC4)cc3)c2C1)c1ccccc1`, the Potency is 0.482 µM (active). Same read-out and setting: as for `Cc1ccc(NC(=O)c2ccc(CN3CCN(C)CC3)cc2)cc1Nc1nccc(-c2cccnc2)n1`, the figure is 21.5 µM (active); as for `COc1cc(Nc2c(C#N)cnc3cc(OCCCN4CCN(C)CC4)c(OC)cc23)c(Cl)cc1Cl`, 19.2 µM (active); as for `CN(C)CCCN1c2ccccc2Sc2ccc(Cl)cc21`, 12.1 µM (active). The same measure, in the same setting: as for `CN1CCC(=C2c3ccccc3C=Cc3ccccc32)CC1`, the figure is 8.57 µM (active); as for `COC(=O)C1=C(C)NC(C)=C(C(=O)OCC(C)C)C1c1ccccc1[N+](=O)[O-]` (stereo not given), 6.07 µM (active). On the same count and under the same terms, as for `CNCCC(Oc1ccc(C(F)(F)F)cc1)c1ccccc1` (stereo not given), the figure is 6.81 µM (active). With `CC(C)(C)C(=O)OCOP(=O)(COCCn1cnc2c(N)ncnc21)OCOC(=O)C(C)(C)C`, the Potency is 0.0086 µM (active). On the same count and under the same terms, under `CCCCNc1ccc(C(=O)OCCOCCOCCOCCOCCOCCOCCOCCOCCOC)cc1` stands 15.2 µM (active); under `COC(=O)Nc1nc2ccc(C(=O)c3cccs3)cc2[nH]1`, 0.215 µM (active); under `C=C(CC)C(=O)c1ccc(OCC(=O)O)c(Cl)c1Cl`, 8.57 µM (active).

As to `CC(=O)[C@]1(O)Cc2c(O)c3c(c(O)c2[C@@H](O[C@H]2C[C@H](N)[C@H](O)[C@H](C)O2)C1)C(=O)c1ccccc1C3=O`, the Potency is 0.0764 µM (active). Still for that read-out and setting: as for `CC[C@]1(O)C[C@@H]2CN(CCc3c([nH]c4ccccc34)[C@@](C(=O)OC)(c3cc4c(cc3OC)N(C)[C@H]3[C@@](O)(C(=O)OC)[C@H](OC(C)=O)[C@]5(CC)C=CCN6CC[C@]43[C@@H]65)C2)C1`, the figure is 0.0764 µM (active). On to `CN(C)C(=O)C(CCN1CCC(O)(c2ccc(Cl)cc2)CC1)(c1ccccc1)c1ccccc1`, for which the Potency is 21.5 µM (active).

On to `Clc1ccc(COC(Cn2ccnc2)c2ccc(Cl)cc2Cl)cc1` (stereo not given), for which the Potency is 9.61 µM (active). In the case of `Cc1cn([C@H]2C[C@H](N=[N+]=[N-])[C@@H](CO)O2)c(=O)[nH]c1=O`, the Potency is 0.541 µM (active).

Turning to `N[C@@H](Cc1ccc(N(CCCl)CCCl)cc1)C(=O)O`, the Potency was 0.681 µM (active). Same read-out and setting: as for `COc1c(C)c2c(c(O)c1C/C=C(\C)CCC(=O)O)C(=O)OC2`, the figure is 0.607 µM (active); as for `Cc1c2oc3c(C)ccc(C(=O)N[C@@H]4C(=O)N[C@H](C(C)C)C(=O)N5CCC[C@H]5C(=O)N(C)CC(=O)N(C)[C@@H](C(C)C)C(=O)O[C@@H]4C)c3nc-2c(C(=O)N[C@@H]2C(=O)N[C@H](C(C)C)C(=O)N3CCC[C@H]3C(=O)N(C)CC(=O)N(C)[C@@H](C(C)C)C(=O)O[C@@H]2C)c(N)c1=O` (I: T[dV]P[Sar][NMeV] / II: T[dV]P[Sar][NMeV]; ester I:1-I:C, II:1-II:C; linker I:N-II:N via Actinocin(9to1)), 0.0764 µM (active).

As to `CC/C(=C(\c1ccccc1)c1ccc(OCCN(C)C)cc1)c1ccccc1`, the Potency was 27.8 µM (active). On the same count and under the same terms, under `O=C1C(=O)c2ccccc2C(O)=C1C1CCC(c2ccc(Cl)cc2)CC1` (stereo not given) stands 12.1 µM (active).
